Sampled rows, rich in hits. Any-hit rate of the full collection: about 6.8%.
C diff growth = blocks growth of Clostridium difficile. Clostridium difficile clinical isolate growth, OD600, 24 h; stronger effect = lower value. growth activity, negative = inhibition, % at 16 µg/mL (by protocol). 86,000 tested, 0.25% active. AID 1259249;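 active means mean growth activity at or below -80% and every replicate also at or below -80%; inconclusive means mean at or below -80% but some replicate above -80%; inactive means mean growth activity above -80%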
Pf Dd2 growth = P. falciparum Dd2 growth inhibition; SYBR Green, 72 h; stronger effect = lower value; activity change, % at 10 µM; 94,000 tested, 2.3% active; AID 1159554; in the data active means activity change below about -80%; inconclusive means no clear call, values can overlap the other calls
T cruzi growth-1 = T. cruzi proliferation inhibition; T. cruzi beta-gal in NIH3T3, GalScreen luminescence, 90 h; inhibition, % at 8.34 µM; 77,000 tested, 5.9% active; AID 624255;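 active means mean inhibition above about 93%, with at least 55% of replicates each passing it, limit read from the data, passing the limit was not always enough; inconclusive means only one of those two conditions holds; inactive means neither condition holds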
T cruzi growth-2 = Trypanosoma cruzi proliferation inhibition | inhibition, % at 8.35 µM | shares compounds with T cruzi growth-1 | T. cruzi beta-gal in NIH3T3, GalScreen luminescence, 90 h | 5,600 tested, 72% active | AID 651739;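 active means mean replicate inhibition above about 95% and at least 55% of replicates individually reaching it, limit read from the data; inconclusive means only one of the two criteria is met; inactive means neither criterion is met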
T cruzi growth-3 = inhibitors of T. cruzi proliferation. 5,600 tested, 21% active. inhibition, % at 2.09 µM. AID 651740. shares compounds with T cruzi growth-1. T. cruzi beta-gal in NIH3T3, GalScreen luminescence, 90 h;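 active means mean inhibition above about 95%, with at least 55% of replicates also reaching it, limit read from the data; inconclusive means meets just one of the two conditions; inactive means meets neither condition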
NIH3T3 tox = NIH/3T3 (mouse) viability loss; cytotoxicity (signal decrease), % at 8.35 µM; shares compounds with T cruzi growth-1; NIH/3T3 viability, CellTiter-Glo ATP luminescence, 90 h; AID 651742; 5,600 tested, 14% active;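 active means mean signal decrease across replicates above about 35% based on untreated-well scatter, with enough replicates individually passing, limit read from the data; inconclusive means no rule stated though some were filed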
NIH3T3 tox 2 = NIH/3T3 (mouse) viability loss | inhibition, % at 24.9 µM | 5,600 tested, 56% active | shares compounds with T cruzi growth-1 | NIH/3T3 viability, CellTiter-Glo ATP luminescence, 90 h;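 active means mean loss of cell viability signal at or above a set limit, and enough replicates individually reaching it; inconclusive means meets only the mean limit or only the replicate share; inactive means meets neither condition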
Each line names hits and unclear results; the compound was inactive in the other large screens (follow-up assays come after a bar, where shown).

Cc1noc(C)c1NC(=O)Nc1ccc2c(c1)C(=O)N([C@H](C)CO)C[C@H](C)[C@H](CN(C)S(=O)(=O)c1ccccc1)OCCCC[C@H](C)O2	none
OC[C@@H]1[C@@H](c2ccc(C#Cc3ccccc3F)cc2)[C@H]2CN(Cc3cncnc3)CCCCN12	none
COc1ccc(S(=O)(=O)N(C)C[C@@H]2Oc3cc(C#CC4CC4)ccc3S(=O)(=O)N([C@H](C)CO)C[C@H]2C)cc1	T cruzi growth-1 106 | T cruzi growth-2 103 | T cruzi growth-3 inactive | NIH3T3 tox 37 | NIH3T3 tox 2 47
COc1ccc(NC(=O)N(C)C[C@H]2OCCCC[C@@H](C)Oc3ccc(NC(=O)c4ccccc4)cc3C(=O)N([C@@H](C)CO)C[C@H]2C)cc1	none
C/C=C/c1ccc([C@@H]2[C@@H](CO)N(c3ncc(CC)s3)[C@H]2C#N)cc1	T cruzi growth-1 99 | T cruzi growth-2 inactive | T cruzi growth-3 inactive | NIH3T3 tox inactive | NIH3T3 tox 2 inactive
CCCNC(=O)N1CC2(CCN(Cc3ccccn3)CC2)c2c(n(C)c3cc(OC)ccc23)[C@@H]1CO	none (no result: T cruzi growth-1)
COc1ccc(NC(=O)Nc2ccc3c(c2)C(=O)N([C@@H](C)CO)C[C@@H](C)[C@@H](CN(C)C(=O)CCC(F)(F)F)OCCCC[C@@H](C)O3)cc1	none
CCNC(=O)C[C@@H]1CC[C@@H]2[C@@H](COc3ccc(NC(=O)Cc4cccs4)cc3C(=O)N2C)O1	none
C[C@@H]1CN([C@@H](C)CO)C(=O)c2cccc(NS(=O)(=O)c3cn(C)cn3)c2O[C@@H]1CN(C)C(=O)Nc1ccc2c(c1)OCO2	none (no result: C diff growth)
Cc1ccccc1-c1ccc([C@H]2[C@@H](CO)N3CCCCN(C(=O)Nc4ccc(F)cc4)C[C@H]23)cc1	T cruzi growth-1 100.8 | T cruzi growth-2 97.9 | T cruzi growth-3 inconclusive | NIH3T3 tox 93.7 | NIH3T3 tox 2 103.1
Cc1ccc(S(=O)(=O)Nc2ccc3c(c2)C(=O)N([C@@H](C)CO)C[C@@H](C)[C@@H](CN(C)S(=O)(=O)c2ccc(F)cc2)OCCCC[C@H](C)O3)cc1	none (no result: T cruzi growth-1)
C[C@@H]1CCCCO[C@H](CN(C)Cc2ccncc2)[C@H](C)CN([C@H](C)CO)C(=O)c2cc(NS(=O)(=O)c3ccc(F)cc3)ccc2O1	none (no result: T cruzi growth-1)
C[C@H](CO)N1C[C@H](C)[C@H](CN(C)C(=O)Nc2cccc3ccccc23)Oc2ccc(NS(=O)(=O)c3cccs3)cc2C1=O	none (no result: C diff growth)
COc1ccc(S(=O)(=O)N(C)C[C@@H]2Oc3cc(-c4ccccc4OC)ccc3S(=O)(=O)N([C@H](C)CO)C[C@H]2C)cc1	Pf Dd2 growth -87, T cruzi growth-1 127 | T cruzi growth-2 102 | T cruzi growth-3 inactive | NIH3T3 tox inactive | NIH3T3 tox 2 58
C[C@@H]1CN([C@@H](C)CO)C(=O)c2cc(NC(=O)Nc3ccc(F)cc3)ccc2O[C@@H](C)CCCCO[C@H]1CN(C)S(=O)(=O)c1ccccc1	T cruzi growth-1 106 | T cruzi growth-2 112 | T cruzi growth-3 inactive | NIH3T3 tox inactive | NIH3T3 tox 2 inactive
C[C@@H]1CN([C@H](C)CO)C(=O)c2cc(NC(=O)Nc3cccc4ccccc34)ccc2O[C@@H](C)CCCCO[C@H]1CN(C)Cc1ccccc1	Pf Dd2 growth inconclusive, T cruzi growth-1 111 | T cruzi growth-2 inactive | T cruzi growth-3 105 | NIH3T3 tox inactive | NIH3T3 tox 2 107
C[C@@H]1CN([C@H](C)CO)C(=O)c2cc(NC(=O)Cc3ccccc3)ccc2O[C@H]1CN(C)S(=O)(=O)c1ccc(F)cc1	none
COc1cccc(C#Cc2cnc3c(c2)C(=O)N([C@H](C)CO)C[C@@H](C)[C@H](CN(C)C(=O)C2CCCCC2)O3)c1	none
Fc1cccc(CN2[C@@H]3CNC[C@H]2C3c2ccc(-c3ccccc3)cc2)c1 (some centres undefined)	none (no result: T cruzi growth-1)
C[C@@H]1CCCCO[C@H](CN(C)C(=O)C2CCCCC2)[C@H](C)CN([C@H](C)CO)C(=O)c2cc(NS(=O)(=O)c3ccc(Cl)cc3)ccc2O1	T cruzi growth-1 inconclusive | T cruzi growth-2 105 | T cruzi growth-3 inactive | NIH3T3 tox inactive | NIH3T3 tox 2 52
C/C=C/c1ccc2c(c1)O[C@H](CN(C)C(=O)Nc1ccc(F)cc1)[C@@H](C)CN([C@@H](C)CO)S2(=O)=O	none
COc1ccccc1C#Cc1ccc([C@@H]2[C@@H](CO)N3CCCCN(CCC(F)(F)F)C[C@H]23)cc1	Pf Dd2 growth -82.4, T cruzi growth-1 105.4 | T cruzi growth-2 inactive | T cruzi growth-3 110.0 | NIH3T3 tox 98.1 | NIH3T3 tox 2 103.7
COc1ccccc1NC(=O)N[C@@H]1CC[C@H](CCn2cc(C3(O)CCCC3)nn2)O[C@H]1CO	none (no result: C diff growth)
COc1ccc(C#Cc2cccc(-c3nc(C(=O)NCCCN4CCOCC4)cc4c3[C@@H](CCO)N(S(=O)C(C)(C)C)C4)c2)cc1OC (some centres undefined)	none (no result: Pf Dd2 growth)
CCC(=O)NC[C@H]1[C@H](c2ccc(-c3ccccc3)cc2)[C@H](CO)N1C(=O)C1CC1	none
C/C=C/c1ccc2c(c1)O[C@@H](CN(C)S(=O)(=O)c1ccccc1OC)[C@H](C)CN([C@@H](C)CO)S2(=O)=O	T cruzi growth-1 115.6 | T cruzi growth-2 106.9 | T cruzi growth-3 inactive | NIH3T3 tox 44.1 | NIH3T3 tox 2 56.2
C[C@H](O)C#Cc1cnc2c(c1)C(=O)N([C@H](C)CO)C[C@H](C)[C@H](CN(C)CC1CCOCC1)O2	none (no result: T cruzi growth-1)
Cc1cccc(S(=O)(=O)N2C[C@H]3[C@@H](c4ccccc42)[C@H](CO)N3CC2CCOCC2)c1	none
Cc1noc(C)c1S(=O)(=O)Nc1ccc2c(c1)CC(=O)N([C@@H](C)CO)C[C@@H](C)[C@H](CN(C)Cc1ccc(Oc3ccccc3)cc1)O2	T cruzi growth-1 inconclusive | T cruzi growth-2 109 | T cruzi growth-3 inactive | NIH3T3 tox inactive | NIH3T3 tox 2 104
C[C@H](CO)N1C[C@H](C)[C@@H](CN(C)Cc2ccccc2)Oc2c(NC(=O)c3cnccn3)cccc2C1=O	none
Cc1cccc(S(=O)(=O)N2C[C@@H](O)COC[C@@H]3O[C@@H](CC(=O)Nc4ccc(-c5ccccc5)cc4)CC[C@H]32)c1	none
COc1ccccc1C#Cc1ccc2c(c1)[C@@H]1[C@@H](CCN1S(=O)(=O)c1cn(C)cn1)[C@@H](CO)N2	none
O=C(C[C@H]1C=C[C@@H](NS(=O)(=O)c2ccc(F)cc2)[C@@H](CO)O1)NCc1ccc(Cl)c(Cl)c1	none
CNC[C@H]1OCCCC[C@@H](C)Oc2ccc(NC(=O)Cc3ccccc3)cc2C(=O)N([C@@H](C)CO)C[C@H]1C	T cruzi growth-1 inconclusive | T cruzi growth-2 inactive | T cruzi growth-3 inactive | NIH3T3 tox inactive | NIH3T3 tox 2 inactive
Cc1ccc(S(=O)(=O)N2CC[C@@H]3[C@H]2c2cc(C#Cc4ccccc4F)ccc2N[C@@H]3CO)cc1	T cruzi growth-1 inconclusive | T cruzi growth-2 113 | T cruzi growth-3 110 | NIH3T3 tox inactive | NIH3T3 tox 2 inconclusive
COc1ccc2c3c([nH]c2c1)[C@@H](CO)N(C(=O)Nc1c(C)noc1C)CC31CCN(CC2CCCCC2)CC1	none (no result: C diff growth, T cruzi growth-1)
C[C@@H]1CN([C@@H](C)CO)S(=O)(=O)c2ccc(-c3ccccc3F)cc2O[C@@H]1CN(C)Cc1cccnc1	T cruzi growth-1 101 | T cruzi growth-2 105 | T cruzi growth-3 inactive | NIH3T3 tox 69 | NIH3T3 tox 2 71
